Source: PubChem BioAssay (National Center for Advancing Translational Sciences (NCATS))
In the library only some 0.87% were active in any assay of this set; here they are far more common.
RECQ1 inh-1 – inhibitors of human RECQ1 DNA helicase. P46063. Potency, µM (titrated, usually from 57.3 µM), without a hit: at the top dose activity, negative = inhibition, usual class: inhibitors. RECQ1 DNA unwinding, red fluorescence kinetic read. 240,000 tested, 0.54% active;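 further: plate controls were vehicle for no effect and no enzyme for full effect; nearly all actives have a fitted effect of over 30% in size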
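50 nM RECQ1T1 preincubated 15 min with compound in Tris pH 8.0 buffer with MgCl2, DTT, Tween-20 and 2.5 ug/ml poly(dI-dC); started with 200 nM TAMRA/BHQ-2 forked duplex and 2 mM ATP. Unwinding read as fluorescence (525/598 nm), two reads 2 h apart.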
WRN inhibitor – WRN helicase (human) inhibition; Q14191; WRN helicase unwinding, fluorescent forked duplex, kinetic; Potency, µM (highest dose often 114 µM), without a hit: top-dose activity change, negative = inhibition, hits mostly inhibitors; 360,000 tested, 0.46% active; AID 651768; further: on the % scale 0 is the no-effect control and ±100 the full control effect; nearly all actives have a fitted effect of over 55% in size
Target sequence (Q14191 whole entry, looked up): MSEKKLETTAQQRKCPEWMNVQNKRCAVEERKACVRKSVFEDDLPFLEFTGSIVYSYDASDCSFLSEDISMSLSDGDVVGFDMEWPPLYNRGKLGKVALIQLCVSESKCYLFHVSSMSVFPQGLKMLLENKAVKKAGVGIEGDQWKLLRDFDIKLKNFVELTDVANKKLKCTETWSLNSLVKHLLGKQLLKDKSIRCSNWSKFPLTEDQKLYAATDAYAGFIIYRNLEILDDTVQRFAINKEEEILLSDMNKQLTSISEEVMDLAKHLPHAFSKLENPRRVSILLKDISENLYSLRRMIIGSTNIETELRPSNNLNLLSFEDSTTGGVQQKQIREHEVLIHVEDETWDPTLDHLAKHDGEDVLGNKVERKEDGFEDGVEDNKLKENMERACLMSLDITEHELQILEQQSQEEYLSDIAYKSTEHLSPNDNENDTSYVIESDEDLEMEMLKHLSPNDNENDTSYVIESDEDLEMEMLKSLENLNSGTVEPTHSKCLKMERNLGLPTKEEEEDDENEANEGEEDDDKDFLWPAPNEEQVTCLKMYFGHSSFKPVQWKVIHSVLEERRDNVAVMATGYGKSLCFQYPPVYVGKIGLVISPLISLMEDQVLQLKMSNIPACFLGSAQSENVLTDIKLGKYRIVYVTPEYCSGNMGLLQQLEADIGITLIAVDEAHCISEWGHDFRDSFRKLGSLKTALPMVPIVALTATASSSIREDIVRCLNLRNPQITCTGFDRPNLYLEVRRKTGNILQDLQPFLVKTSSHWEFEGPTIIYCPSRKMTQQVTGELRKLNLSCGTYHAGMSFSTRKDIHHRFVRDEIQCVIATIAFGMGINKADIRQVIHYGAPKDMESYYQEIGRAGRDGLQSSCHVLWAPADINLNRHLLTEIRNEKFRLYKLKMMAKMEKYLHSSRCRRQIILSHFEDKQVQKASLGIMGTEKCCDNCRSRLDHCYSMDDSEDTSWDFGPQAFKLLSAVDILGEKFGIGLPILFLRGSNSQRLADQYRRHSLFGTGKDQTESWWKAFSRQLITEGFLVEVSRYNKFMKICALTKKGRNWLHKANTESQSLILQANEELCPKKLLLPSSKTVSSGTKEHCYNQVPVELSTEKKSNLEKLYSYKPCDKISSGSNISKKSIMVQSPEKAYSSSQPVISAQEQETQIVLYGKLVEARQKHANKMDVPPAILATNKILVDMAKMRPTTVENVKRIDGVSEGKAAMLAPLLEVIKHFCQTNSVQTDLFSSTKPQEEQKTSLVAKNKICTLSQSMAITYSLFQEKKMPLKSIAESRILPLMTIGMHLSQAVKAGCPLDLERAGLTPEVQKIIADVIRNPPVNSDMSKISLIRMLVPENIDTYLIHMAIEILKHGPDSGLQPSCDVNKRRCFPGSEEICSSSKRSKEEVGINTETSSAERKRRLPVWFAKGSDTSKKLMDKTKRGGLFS
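Kinetic red-fluorescence monitoring (525/598 nm) tracks WRN helicase activity after 100 nM fluorophore-quencher forked duplex and 2 mM ATP are added to 20 nM enzyme pretreated 15 min at room temperature with compound.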
BLM inh – inhibitors of human Bloom syndrome helicase BLM | P54132 | recombinant BLM DNA unwinding, fluorescence dequenching | Potency, µM (highest dose often 56.1 µM), for inactives: at the highest dose activity change, negative = inhibition, most hits filed as inhibitors | 350,000 tested, 0.2% active | AID 2528;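 further: plate controls were vehicle for no effect and no enzyme for full effect; nearly all actives have a fitted effect of over 35% in size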
APEX1 inh – inhibitors of human APE1 endonuclease | P27695 | 350,000 tested, 0.35% active | Potency, µM (highest dose often 65.8 µM), for inactives: at the highest dose activity change, negative = inhibition, most hits filed as inhibitors | recombinant APE1, TAMRA/BHQ-2 abasic DNA cleavage fluorescence;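 further: plate controls were vehicle for no effect and reference inhibitor for full effect; nearly all actives have a fitted effect of over 55% in size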
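Substrate: short duplex with […] THF abasic site, 5'-TAMRA and 3'-BHQ-2, 50 nM final. APE1 at 0.75 nM, preincubated 15 min RT with compound. Fluorescence increase from first to third read measured activity.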
FEN1 inh-1 – blocks human flap endonuclease 1; Potency, µM (doses to about 114 µM), without a hit: at the highest dose activity change, negative = inhibition, actives largely listed as inhibitors; Recombinant FEN1 flap cleavage, fluorescence, 15 min; AID 588795; 390,000 tested, 0.35% active; further: on the % scale 0 is the no-effect control and ±100 the full control effect; nearly all actives have a fitted effect of over 65% in size
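FEN1 at 10 nM preincubated with compounds 15 min at room temperature, then flap DNA substrate added at 50 nM final. Signal read at 0 and 15 min; concentration-response fitted with four-parameter Hill equation.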
RECQ1 conf – confirmation of human RECQ1 helicase inhibitors; shares compounds with RECQ1 inh-1; RECQ1 helicase DNA unwinding, fluorescence; Potency, µM (titrated, usually from 229 µM), without a hit: at the highest dose activity change, negative = inhibition, actives largely listed as inhibitors; 610 tested, 28% active; AID 2708; further: on the % scale 0 is the no-effect control and ±100 the full control effect; nearly all actives have a fitted effect of over 45% in size
ADP FP counter – displaces ADP in a fluorescence polarization counter-screen for RECQ1 hits; shares compounds with RECQ1 inh-1; ADP fluorescence polarization displacement counterscreen; Potency, µM (top dose mostly 228 µM), inactives show top-dose activity change, negative = inhibition, hits mostly inhibitors; 530 tested, 27% active; further: on the % scale 0 is the no-effect control and ±100 the full control effect; nearly all actives have a fitted effect of over 45% in size
RECQ1 inh-2 – RECQ1 helicase inhibition confirmed, round 2. Potency, µM (doses to about 119 µM), without a hit: at the highest dose activity, negative = inhibition, most hits filed as inhibitors. shares compounds with RECQ1 inh-1. 1,100 tested, 15% active. recombinant RECQ1 DNA unwinding, red fluorescence; further: on the % scale 0 is the no-effect control and ±100 the full control effect; nearly all actives have a fitted effect of over 50% in size
FEN1 inh-2 – confirmation of human FEN1 inhibitors | FEN1 flap cleavage, TAMRA/BHQ2 fluorogenic DNA substrate | 880 tested, 79% active | AID 720498 | shares compounds with FEN1 inh-1 | Potency, µM, most hits filed as inhibitors; further: nearly all actives have a fitted effect of over 60% in size
* marks the source's active call; other numbers are inactive results; i = inactive; ? = inconclusive; . = no result shown; ! = not active in a repeat; [ ] = dose if it differs, or a comment. The call rests on the fitted dose curve; in most records, active means well fitted curve in the direction sought with a large enough effect; inconclusive means small, poorly fitted or top-dose-only effect, or another doubt; inactive means no such curve, though single readings can be large; an effect the other way counts as inactive or inconclusive. Potency means the concentration at half of the fitted maximal effect.

SMILES | RECQ1 inh-1 | WRN inhibitor | BLM inh | APEX1 inh | FEN1 inh-1 | others
O=[N+]([O-])C(Br)Br | -2% | . | . | 2% | .
C[n+]1c2ccccc2nc2ccc(NCCO)cc21 | . | 4.7µM* | 18µM* | 27µM* | 40µM* | FEN1 inh-2=43*
Cc1ccc2nc(N3CCN(C)CC3)[nH]c2c1 | -6% | -9% | -7% | 0% | -1%
Cn1c(O)c(/C=N/NC(=O)c2ccncc2)c(=O)[nH]c1=S | 3.2µM* | -32% | -3% | ? | -3% | RECQ1 conf=?;ADP FP counter=34%[91.9 µM];RECQ1 inh-2=32µM*
COC[C@H]1OC(=O)c2coc3c2[C@@]1(C)C1=C(C3=O)[C@@H]2CCC(=O)[C@@]2(C)C[C@H]1OC(C)=O | 35µM* | ? | . | -10% | 0% | RECQ1 inh-2=5%
O=C1NC(=O)C(Sc2ccccc2[N+](=O)[O-])C(=O)N1 | . | ? | 0% | 39% | 0%
O=c1ccc(=O)[nH][nH]1 | -6% | . | . | 3% | .
CCCCNC(=O)c1c(N)n(CCCOC)c2nc3ccccc3nc12 | ? | -8% | ? | -10% | ? | RECQ1 inh-2=-11%
COc1cc(O)c(C(=O)O)c(-c2cc(O)c(O)cc2C)c1 | ? | -9% | 4% | 20µM* | ? | RECQ1 inh-2=?
C[C@]12CCC3C(CC[C@H]4C[C@@H](O)CC[C@]34C)C1CC[C@@H]2OC(=O)[C@H](N)CCCCN (stereo partly specified) | . | 1%[11.6 µM] | . | -6% | ? | FEN1 inh-2=43*
O=C(O)CCn1cc(C=C2C(=O)NC(=O)NC2=O)c(-c2cc3ccccc3oc2=O)n1 | 21% | -30% | 3% | -8% | -10% | RECQ1 conf=15%;ADP FP counter=-3%
C[C@]12CC[C@H]3[C@@H](CCC4=CC(=O)CC[C@@H]43)[C@@H]1CC[C@@H]2OC(=O)CCc1ccccc1 | . | . | . | -4% | .
C=CCn1c(CSc2ccccc2[N+](=O)[O-])n[nH]c1=S | . | 40µM* | -25% | ? | ? | FEN1 inh-2=76*
COc1cc2c(ccc3c4cc(OC)c(OC)cc4c[n+](C)c23)cc1O | . | ? | . | . | 3.5µM* | FEN1 inh-2=2.7*
C[C@H]1CC[C@]2(NC1)O[C@H]1C[C@H]3[C@@H]4CC[C@H]5C[C@@H](O)CC[C@]5(C)[C@H]4CC[C@]3(C)[C@H]1[C@@H]2C | . | . | . | -4% | .
CCOc1ccc(-c2nc3ccc(-c4nc5ccc(N6CCN(C)CC6)cc5[nH]4)cc3[nH]2)cc1 | 13µM* | . | ? | 13% | . | RECQ1 inh-2=5.6µM*!
CCOC(=O)c1c(/N=C/c2c(O)n(-c3ccccc3F)c(=S)[nH]c2=O)sc2c1CCCC2 | i | ? | -10% | -4% | -20%
O=C(O)c1ccc(-c2ccc3cc(C45CC6CC(CC(C6)C4)C5)c(O)cc3c2)cc1 | 20µM* | . | -1% | -10% | . | RECQ1 conf=100µM*;ADP FP counter=112µM*;RECQ1 inh-2=?
COc1cccc(CNC(=O)CSc2ccc(-c3ccco3)nn2)c1 | ? | -6% | -20% | ? | -1% | RECQ1 inh-2=-14%
Cc1ccc2c(C)c3ccc4ccccc4c3c[n+]2c1 | . | 21%[11.6 µM] | . | . | 8.9µM* | FEN1 inh-2=6.7*
O=C1CC(N2CC=C(c3ccccc3)CC2)C(=O)N1c1ccc(F)cc1 (stereo unspecified) | 28µM* | -9% | -7% | -6% | -4% | RECQ1 inh-2=-24%
CCCNC(=O)c1c(N)n(Cc2ccc3c(c2)OCO3)c2nc3ccccc3nc12 | -7% | -4% | -9% | -6% | -10%
CCOc1ccc(C=C2C(=O)NC(=S)NC2=O)cc1OCC | . | ? | . | . | 2%
ClCC(Cl)CCl | 3% | . | . | 5% | .
N#CC(C#N)=Cc1ccc(C=C(C#N)C#N)cc1 | -18% | ? | -18% | 3% | 5% | FEN1 inh-2=95*
SMILES | RECQ1 inh-1 | WRN inhibitor | BLM inh | APEX1 inh | FEN1 inh-1 | others
CN1/C(=C\C=Nc2ccccc2)C(C)(C)c2ccccc21 | ? | -15% | -2% | ? | -14%
BrCCBr | -2% | . | . | 1% | .
Cc1ccccc1-n1c(C)cc(/C=C2/C(=O)NC(=O)N(Cc3ccco3)C2=O)c1C | -25% | -14% | -6% | -7% | -15% | FEN1 inh-2=?
COc1ccccc1N1CCN(C(=O)CCC(=O)Nc2nnc(CC(C)C)s2)CC1 | . | -1% | -9% | 54% | -7%
O=C(CN1CCCC1)c1ccccc1 | . | . | . | . | -13%
CC(C)CCNC(=O)c1c(N)n(Cc2ccc3c(c2)OCO3)c2nc3ccccc3nc12 | ? | 5% | -27% | 5% | -2% | RECQ1 inh-2=-18%
C(CCOCC1CO1)COCC1CO1 (stereo unspecified) | 7% | . | . | 2% | .
O=C(O)Cn1cc(C=C2C(=O)NC(=O)NC2=O)c2ccccc21 | . | -11% | 1% | 21% | -3%
CCOP(=S)(OCC)SCSC(C)(C)C | -8% | . | . | 0% | .
ClC(Br)Br | 8% | . | . | 0% | .
OCCNc1c2c(nc3ccccc13)CCCC2 | 13% | 10% | 6% | -2% | 4%
CN1C(=O)C(=Cc2ccc(Sc3ccccc3)o2)C(=O)N(C)C1=S | . | ? | . | . | -18% | FEN1 inh-2=85*
Cc1ccc(N2C(=O)NC(=O)/C(=C\c3cc(C)n(-c4ccc(C(=O)O)cc4)c3C)C2=O)cc1 | . | -4%[11.6 µM] | -4% | 2% | -30%
COC(=O)C1C=C2c3cccc4[nH]cc(c34)CC2N(C)C1 (stereo unspecified) | ? | . | -26% | -9% | .
Nc1ccc(Cl)cc1C(=O)c1ccccc1Cl | 25µM* | -27%[57.1 µM] | -9% | -3% | 11% | RECQ1 inh-2=-20%
CNc1ccc2nc3ccccc3[n+](C)c2c1 | . | 3µM* | 18µM* | 21µM* | ? | FEN1 inh-2=38*
O=[N+]([O-])/N=C1\NCCN1Cc1ccc(Cl)nc1 | . | . | . | -2% | .
CCCCNC(=O)Oc1c(Br)cc2sc(=O)oc2c1Br | 11µM* | . | -9% | ? | . | RECQ1 conf=5%[114 µM];ADP FP counter=12%[91.9 µM]
COc1ccc(N2C(=O)/C(=C/c3ccc(C)o3)C(=O)NC2=S)cc1 | . | ? | -8% | -3% | ?
